Shown are actives, neighbours in structure and some others; about 6% of the full set was active somewhere.
D1 antagonist = Antagonist of Human D 1 Dopamine Receptor: qHTS; D(1A) dopamine receptor (Homo sapiens), P21728; AID 504652, 2011; 3.2% of 360,000 active; HEK293 TREx D1 cells, calcium flux, dopamine EC80; stronger effect = lower value; activity change, negative = inhibition, % at 10 µM; in the data active = activity change below about -30%; note: % is set by controls: 0 for no effect and ±100 for the full control effect
Target sequence (P21728 whole entry, looked up): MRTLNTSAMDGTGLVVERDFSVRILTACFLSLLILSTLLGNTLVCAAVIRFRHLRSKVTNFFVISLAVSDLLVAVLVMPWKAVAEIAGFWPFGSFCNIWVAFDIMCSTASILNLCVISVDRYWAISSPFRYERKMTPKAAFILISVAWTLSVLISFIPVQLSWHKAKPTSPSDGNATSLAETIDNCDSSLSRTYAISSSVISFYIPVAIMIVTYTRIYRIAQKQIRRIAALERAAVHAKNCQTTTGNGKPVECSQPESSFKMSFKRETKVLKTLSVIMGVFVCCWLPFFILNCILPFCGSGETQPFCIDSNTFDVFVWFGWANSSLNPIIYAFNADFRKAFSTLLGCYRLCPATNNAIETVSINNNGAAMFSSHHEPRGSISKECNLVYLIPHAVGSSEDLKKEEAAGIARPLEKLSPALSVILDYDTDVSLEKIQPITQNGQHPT
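Allosteric or orthosteric antagonism assessed as attenuation of the calcium response to EC80 dopamine, added 180 s after compound, in induced HEK293 Trex D1 cells loaded with no-wash calcium dye.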
D1 ag = Allosteric Agonists of the Human D1 Dopamine Receptor: qHTS. D(1A) dopamine receptor (Homo sapiens), P21728. HEK293 T-REx D1 cells, calcium flux, agonist mode. activation, % at 2 µM. 1% of 360,000 active; in the data active = activation above about 30%; note: 0% is about no effect
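Tetracycline-induced HEK293 TREx D1 cells, force-coupled to calcium signalling, were dye-loaded with a no-wash calcium kit. Compound was pin-added after a 10 s baseline. Fluorescence was read kinetically at 1 cycle/s for 180 s, with calcium rises flagged as agonism.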
D3 ag = qHTS of D3 Dopamine Receptor Agonist: qHTS | D(3) dopamine receptor (Homo sapiens), P35462 | D3R DiscoveRx beta-arrestin cells, luminescence, 90 min | max activation, % | 0.58% of 410,000 active | AID 652048, 2013; in the data active = max activation above about 30%; note: 0% is about no effect
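Agonist mode: compounds and dopamine controls were applied to plated cells for 90 min at 37 degrees C after an overnight attachment at 1500 cells/well. Luminescent read-out followed 30 - 60 minutes at room temperature with DiscoveRx detection reagent.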
DRD3 antagonist = qHTS of D3 Dopamine Receptor Antagonist: qHTS; D(3) dopamine receptor (Homo sapiens), P35462; D3R cells, DiscoveRx beta-arrestin luminescence, antagonist mode; stronger effect = lower value; max response, negative = inhibition, %; 2.5% of 360,000 active; AID 652054, 2013; in the data active = max response below about -50%; inconclusive = no clear call, values can overlap the other calls; note: % is set by controls: 0 for no effect and ±100 for the full control effect
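Cells plated overnight at 1500 cells/well, then exposed to library compounds with dopamine controls for 90 minutes at 37 degrees C. DiscoveRx reagent added for 30–60 minutes at room temperature; luminescence read, quantitative HTS format.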
D1 potentiator = Potentiators of Human D1 Dopamine Receptor: qHTS; potentiation, % at 10 µM; AID 504651, 2011; HEK293 TREx D1 cells, calcium flux, dopamine EC20 potentiation; 0.036% of 360,000 active; in the data active = potentiation above about 30%; note: 0% is about no effect
Numbers without * were called inactive.

How did COc1ccc2[nH]c3c(c2c1)CCN1C(=O)C(CC(=O)NCCCN(C)C)C[C@H](C(=O)N2CCCCC2)[C@@]31CCc1ccccc1 (some centres not stated) do in these assays?
D3 ag: 1.2; DRD3 antagonist: -11.0

What do the screens show for `CCOC(=O)/C=c1\s/c(=C\c2ccccc2C)c(=O)n1CC(=O)NCc1ccc2c(c1)OCO2`?
D1 antagonist: -57.0*; D1 ag: 4.8; D3 ag: 0.4; DRD3 antagonist: 0.9; D1 potentiator: -9.9

How did Cc1ccc(NS(=O)(=O)c2ccc(-c3cc(C)no3)cc2)c(Br)c1 do in these assays?
D1 antagonist: -14.9; D1 ag: 7.0; D3 ag: 8.3; D1 potentiator: -3.4

How did c1ccc(Cc2noc(CN3CCN(C4CCc5ccccc5C4)CC3)n2)cc1 (configuration not stated) do in these assays?
D1 antagonist: 0.7; D1 ag: 31.8*; D3 ag: -13.6; DRD3 antagonist: -22.9; D1 potentiator: 4.9

How did COc1cccc(/C=C2\SC(=S)N(CCCC(=O)N3CCCCC3CCO)C2=O)c1 (configuration not stated) do in these assays?
D1 antagonist: 9.0; D1 ag: 8.1; D3 ag: 1.7; DRD3 antagonist: 9.9; D1 potentiator: 2.6

How did COc1ccc(N2CCN(CCCn3c(=S)[nH]c4ncccc4c3=O)CC2)cc1 do in these assays?
D1 antagonist: -1.5; D1 ag: -0.6; D3 ag: -2.4; DRD3 antagonist: 0.0; D1 potentiator: -4.2

How did N#CCC(=O)N1CCn2c1nc1ccccc12 do in these assays?
D1 antagonist: -0.6; D1 ag: 2.1; D3 ag: 9.3; DRD3 antagonist: 48.9; D1 potentiator: 0.3

What do the screens show for `Clc1ccccc1Cn1nnc2c(NCCN3CCOCC3)ncnc21`?
D1 antagonist: 5.8; D1 ag: -1.0; D3 ag: -6.9; DRD3 antagonist: 4.6; D1 potentiator: -0.2

Results for CC(C(=O)N1CCc2ccccc21)N1CCc2ccccc2C1 (configuration not stated) ?
D1 antagonist: 1.6; D1 ag: 0.8; D3 ag: -7.3; DRD3 antagonist: -85.7*; D1 potentiator: 9.7

What do the screens show for `CCc1nc2ccc(C(=O)NCc3ccc(OC)c(OC)c3)cc2nc1CC`?
D1 antagonist: 2.7; D1 ag: -0.5; D3 ag: 1.5; D1 potentiator: -2.1

What do the screens show for `COc1ccc(CNC(=O)c2cnc3sc(N4CCC(C)CC4)nn3c2=O)c(OC)c1`?
D1 antagonist: -11.1; D1 ag: 5.6; D3 ag: -14.3; D1 potentiator: -1.9

Results for O=S(=O)(Nc1cccnc1)c1cccc2ccccc12 ?
D1 antagonist: 24.2; D1 ag: -0.6; D1 potentiator: 0.8

How did CCOC(=O)Cn1c(=O)oc2cc(S(=O)(=O)Nc3ccccc3F)ccc21 do in these assays?
D1 antagonist: 3.5; D1 ag: 7.7; D3 ag: -1.9; D1 potentiator: -3.2

Results for COc1cc(C2c3cc(O)c(OC)cc3CC(C(=O)O)C2CO)ccc1O (configuration not stated) ?
D3 ag: 71.5*; DRD3 antagonist: 3.9

How did Cc1cccc(OCC(O)CN2CCc3ccccc3C2)c1 (configuration not stated) do in these assays?
D1 antagonist: 5.3; D1 ag: 6.4; D3 ag: -0.6; DRD3 antagonist: -104.5*; D1 potentiator: -5.2

What do the screens show for `COc1ccc(-c2ccc3oc(-c4ccc(OC)cc4)c(C#CCO)c3c2)cc1`?
D3 ag: 57.6*; DRD3 antagonist: 111.4

Results for CCCCn1c(NCc2ccccc2NS(=O)(=O)c2ccc(C)cc2)nc2ccccc21 ?
D1 antagonist: -32.1*; D1 ag: 3.9; D3 ag: -9.5; DRD3 antagonist: -29.3; D1 potentiator: -12.7

How did CC(=O)N1CCc2cc(Br)cc(S(=O)(=O)N3CCN(c4cccc(C)c4)C(C)C3)c21 (configuration not stated) do in these assays?
D1 antagonist: 8.9; D1 ag: 0.2; D3 ag: 2.2; D1 potentiator: -0.3

What do the screens show for `O=C(CN1CCCCCC1)Nc1ccc(Oc2ccccc2)cc1`?
D1 antagonist: -37.8*; D1 ag: 67.4*; D3 ag: -5.8; DRD3 antagonist: 3.4; D1 potentiator: -9.6

Results for CCn1nc(C)c(CCN(C)C(=O)Nc2cc(Cl)c(OC)cc2OC)c1C ?
D1 antagonist: -13.4; D1 ag: 0.9; D3 ag: 4.5; D1 potentiator: -0.9

What do the screens show for `CN(Cc1ccccc1)C(=O)c1nc2ccccn2c1CNCCn1cccn1`?
D1 antagonist: -3.9; D1 ag: 10.1; D3 ag: -7.0; DRD3 antagonist: -5.9; D1 potentiator: -0.2

How did O=C(NNC(=O)c1cc(-c2cccc(Br)c2)nc2ccccc12)c1csc(N2CCOCC2)n1 do in these assays?
D1 antagonist: -84.0*; D1 ag: 1.8; D3 ag: -6.3; DRD3 antagonist: -0.8; D1 potentiator: -3.8

Results for Fc1cccc(NC(=S)NCCc2ccccc2)c1 ?
D1 antagonist: -38.5*; D1 ag: 19.4; D3 ag: 4.5; DRD3 antagonist: 11.3; D1 potentiator: -7.7

What do the screens show for `CN1CCN(c2ccc(S(=O)(=O)N3CCCCC3)cc2NC(=O)Cc2ccc(Cl)cc2)CC1`?
D1 antagonist: -14.2; D1 ag: 91.3*; D3 ag: -20.8; DRD3 antagonist: inconclusive; D1 potentiator: 5.3

How did COc1ccccc1NC(=O)C1=C(C)Nc2ncnn2C1c1ccc[nH]1 (configuration not stated) do in these assays?
D1 antagonist: 4.5; D1 ag: 5.0; D3 ag: -3.6; D1 potentiator: -3.5

Results for COc1cccc2cc(C(=O)N3CCN(c4ccccn4)CC3)c(=O)oc12 ?
D1 antagonist: -36.7*; D1 ag: 8.7; D3 ag: -4.1; DRD3 antagonist: 1.8; D1 potentiator: 3.0

How did CCc1nnc(NC(=O)CCC(=O)N2CCN(CCOc3ccc(C)cc3)CC2)s1 do in these assays?
D1 antagonist: 2.7; D1 ag: 0.6; D3 ag: 45.3*; DRD3 antagonist: 0.1; D1 potentiator: -1.6

How did C=CCn1c(SCc2ccccc2Cl)nnc1-c1sc2nc(C)cc(C)c2c1N do in these assays?
D1 antagonist: 6.6; D1 ag: 1.3; D3 ag: 5.3; DRD3 antagonist: 33.4; D1 potentiator: -0.8

What do the screens show for `CC1CCc2c(sc(NC(=O)CSc3ncnc4c3cnn4-c3ccccc3Cl)c2C#N)C1` (configuration not stated)?
D1 antagonist: -38.8*; D1 ag: 1.1; D3 ag: -1.1; DRD3 antagonist: 8.6; D1 potentiator: -1.4

Screening data deposited in PubChem by National Center for Advancing Translational Sciences (NCATS).
